PubChem BioAssay (NCI)
The panel holds about 79,000 compounds, 15% with a hit somewhere; the sample as a whole holds those more often. Activity calls are given as the source filed them. Cut-off read from the data, not from the text of the source: active = growth inhibition above about 70%; inactive = the rest.

Experiments:
[1] = NCI Yeast Anticancer Drug Screen. Data for the rad52 strain (AID 147);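 note: 0% = growth of vehicle-treated control cultures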; details: S. cerevisiae rad52 mutant growth inhibition, active compounds read high
Outline: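 Compounds are applied to a genetically defined yeast strain lacking normal DNA damage repair, and inhibition of growth is expressed relative to cultures given vehicle only.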

[2] = NCI Yeast Anticancer Drug Screen. Data for the wt1 strain (AID 149);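 note: 0% = growth of vehicle-treated wt1 cultures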; details: S. cerevisiae wt1 strain (SPY 50644) growth inhibition, active compounds read high
Outline: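 wt1 strain grown with compound or vehicle; inhibition taken from the growth difference.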

[3] = NCI Yeast Anticancer Drug Screen. Data for the rad50EPP+ strain (AID 151);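 note: 0% = growth of vehicle-treated control cultures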; details: S. cerevisiae rad50 mutant strain, active compounds read high
Outline: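 Compounds were applied to the rad50EPP+ yeast strain, which bears a defined DNA repair alteration, and growth inhibition was determined relative to vehicle-treated cultures.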

[4] = NCI Yeast Anticancer Drug Screen. Data for the mgt1 strain (AID 153); details: S. cerevisiae mgt1 mutant growth inhibition, active compounds read high
Outline: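 Strain: mgt1 yeast, one of a set carrying defined DNA damage repair or cell cycle control alterations. Compound-treated growth compared with vehicle.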

[5] = NCI Yeast Anticancer Drug Screen. Data for the rad50 strain (AID 155);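 note: 0% = growth of vehicle-only cultures of the same strain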; details: S. cerevisiae rad50 strain growth inhibition, active compounds read high
Outline: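 DNA repair mutant yeast, compound exposure, growth read-out; inhibition is taken relative to vehicle.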

[6] = NCI Yeast Anticancer Drug Screen. Data for the mec2-1 strain (AID 157); details: S. cerevisiae mec2-1 strain, active compounds read high
Outline: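 Strain: mec2-1 (DNA repair/cell cycle alteration). Compound exposure, then growth measured; inhibition expressed relative to vehicle.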

[7] = NCI Yeast Anticancer Drug Screen. Data for the rad14 strain (AID 159);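 note: 0% = growth of vehicle-treated control cultures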; details: S. cerevisiae rad14 strain growth inhibition, active compounds read high
Outline: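 DNA repair-defective yeast, compound-exposed; % growth inhibition derived by comparison with vehicle-treated controls.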

[8] = NCI Yeast Anticancer Drug Screen. Data for the sgs1 mgt1 strain (AID 161);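 note: 0% = growth of cultures given vehicle only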; details: S. cerevisiae sgs1 mgt1 strain, active compounds read high
Outline: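 Genetically altered yeast, compound exposure, growth inhibition relative to vehicle.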

[9] = NCI Yeast Anticancer Drug Screen. Data for the CLN2oe strain (AID 163);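 note: 0% = growth of vehicle-only control cultures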; details: S. cerevisiae CLN2oe strain, active compounds read high
Outline: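 Growth of a genetically modified yeast strain is measured after compound exposure and compared with cultures given vehicle alone.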

[10] = NCI Yeast Anticancer Drug Screen. Data for the cln2 rad14 strain (AID 165);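 note: 0% = growth equal to vehicle treated cultures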; details: S. cerevisiae cln2 rad14 strain, active compounds read high
Outline: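 Compounds are applied to the cln2 rad14 yeast strain, and growth is then compared with that of vehicle-treated cultures to give inhibition.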

[11] = NCI Yeast Anticancer Drug Screen. Data for the bub3 strain (AID 167); details: S. cerevisiae bub3 mutant strain, active compounds read high
Outline: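 In this screen, a yeast mutant lacking normal mitotic checkpoint function is challenged with compound. Relative growth versus vehicle gives the inhibition value.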

[12] = NCI Yeast Anticancer Drug Screen. Data for the wt2 strain (AID 169);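 note: 0% = growth of vehicle-treated yeast cultures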; details: S. cerevisiae wt2 strain growth inhibition, active compounds read high
Outline: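 This strain belongs to a panel of yeast strains with defined genetic alterations in DNA damage repair or cell cycle control. Compounds are applied, and growth inhibition is measured against vehicle-treated cultures.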

[13] = NCI Yeast Anticancer Drug Screen. Data for the mlh1 strain (AID 171);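 note: 0% = growth of vehicle-treated control cultures of the same strain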; details: S. cerevisiae mlh1 strain growth inhibition, active compounds read high
Outline: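 Growth of the mutant yeast strain after compound exposure, expressed as inhibition relative to vehicle-only controls.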

[14] = NCI Yeast Anticancer Drug Screen. Data for the sgs1 strain (AID 173);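 note: 0% = growth of vehicle-only control cultures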; details: S. cerevisiae sgs1 mutant, active compounds read high
Outline: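 Growth of a yeast strain bearing a defined genetic alteration is measured after compound treatment. Inhibition is expressed relative to vehicle-only controls.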

[15] = NCI Yeast Anticancer Drug Screen. Data for the mlh1 rad18 strain (AID 175); details: S. cerevisiae mlh1 rad18 strain growth inhibition, active compounds read high
Outline: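 Read-out is yeast growth inhibition, calculated against vehicle-only controls. The compound was applied to a strain engineered with DNA damage repair alterations.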

[16] = NCI Yeast Anticancer Drug Screen. Data for the rad18 strain (AID 177); details: S. cerevisiae rad18 mutant growth inhibition, active compounds read high
Outline: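 Growth of the mutant yeast strain after compound exposure, normalised to vehicle-only cultures.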

[17] = at 5.0 µM (retest, dose inferred, filed as 0.5)
[18] = at 50.0 µM (retest, dose inferred, filed as 5.0)

Measured: growth inhibition

O=C1c2ccccc2C(=O)c2c(O)c(NCCNCCO)cc(O)c21
inactive: [1]; at 1.2 µM -31% | [1]; at 3.7 µM -13% | [1]; at 11.0 µM 6% | [2]; at 1.2 µM 1% | [2]; at 3.7 µM -1% | [2]; at 11.0 µM 9% | [3]; at 1.2 µM -4% | [3]; at 3.7 µM 8% | [3]; at 11.0 µM 2% | [3]; at 33.0 µM 16% | [4]; at 1.2 µM 0% | [4]; at 3.7 µM 4% | [4]; at 11.0 µM 36% | [5]; at 1.2 µM -9% | [5]; at 3.7 µM -1% | [5]; [17] 19% | [5]; at 11.0 µM 21% | [6]; at 1.2 µM -3% | [6]; at 3.7 µM -12% | [6]; [17] 23% | [6]; at 11.0 µM 11% | [7]; at 1.2 µM -5% | [7]; at 3.7 µM -2% | [7]; at 11.0 µM 40% | [8]; [17] 35% | [9]; at 1.2 µM 21% | [9]; at 3.7 µM 33% | [9]; at 11.0 µM 29% | [10]; [17] 11% | [10]; [18] 57% | [10]; at 50.0 µM 65.5% | [11]; at 1.2 µM 13% | [11]; at 3.7 µM 21% | [11]; [17] 39% | [11]; at 11.0 µM 45% | [12]; at 1.2 µM -16% | [12]; at 3.7 µM -4% | [13]; at 1.2 µM -23% | [13]; at 3.7 µM -13% | [13]; at 11.0 µM 44% | [14]; at 1.2 µM -4% | [14]; at 3.7 µM 12% | [14]; at 11.0 µM 48% | [15]; [17] 58% | [16]; at 1.2 µM -13% | [16]; at 3.7 µM -3% | [16]; at 11.0 µM 20%
active: [1]; at 33.0 µM 88% | [1]; at 100.0 µM 92% | [2]; at 33.0 µM 71% | [2]; at 100.0 µM 83% | [3]; at 100.0 µM 92% | [4]; at 33.0 µM 91% | [4]; at 100.0 µM 96% | [5]; at 33.0 µM 89% | [5]; [18] 93% | [5]; at 50.0 µM 87.3% | [5]; at 100.0 µM 94% | [6]; at 33.0 µM 84% | [6]; [18] 96% | [6]; at 50.0 µM 87.2% | [6]; at 100.0 µM 86% | [7]; at 33.0 µM 95% | [7]; at 100.0 µM 95% | [8]; [18] 97% | [8]; at 50.0 µM 85.2% | [9]; at 33.0 µM 82% | [9]; at 100.0 µM 93% | [11]; at 33.0 µM 90% | [11]; [18] 97% | [11]; at 50.0 µM 70.7% | [11]; at 100.0 µM 91% | [12]; at 11.0 µM 73% | [12]; at 33.0 µM 81% | [12]; at 100.0 µM 93% | [13]; at 33.0 µM 91% | [13]; at 100.0 µM 94% | [14]; at 33.0 µM 93% | [14]; at 100.0 µM 94% | [15]; [18] 95% | [15]; at 50.0 µM 90.3% | [16]; at 33.0 µM 89% | [16]; at 100.0 µM 94%

C[n+]1c(-c2ccc(/C=N/NC(=O)c3ccc(C(=O)N/N=C/c4ccc(-c5cn6ccccc6[n+]5C)cc4)cc3)cc2)cn2ccccc21
inactive: [1]; at 1.2 µM 5% | [1]; at 3.7 µM 14% | [1]; at 11.0 µM 29% | [1]; at 33.0 µM 54% | [1]; at 100.0 µM 60% | [2]; at 1.2 µM 9% | [2]; at 3.7 µM 16% | [2]; at 11.0 µM 26% | [2]; at 33.0 µM 25% | [2]; at 100.0 µM 25% | [3]; at 1.2 µM 69% | [4]; at 1.2 µM 13% | [4]; at 3.7 µM 22% | [4]; at 11.0 µM 42% | [5]; at 1.2 µM 6% | [5]; at 3.7 µM 10% | [5]; [17] 15% | [5]; at 11.0 µM 16% | [5]; at 33.0 µM 55% | [6]; at 1.2 µM 7% | [6]; at 3.7 µM 13% | [6]; [17] -7% | [6]; at 11.0 µM 23% | [6]; at 33.0 µM 41% | [6]; [18] 63% | [6]; at 50.0 µM 49.4% | [7]; at 1.2 µM -1% | [7]; at 3.7 µM 3% | [7]; at 11.0 µM 15% | [7]; at 33.0 µM 66% | [7]; at 100.0 µM 60% | [8]; [17] 24% | [8]; [18] 62% | [9]; at 1.2 µM -2% | [9]; at 3.7 µM 0% | [9]; at 11.0 µM 13% | [9]; at 33.0 µM 30% | [9]; at 100.0 µM 38% | [10]; [17] 16% | [10]; at 50.0 µM 51.4% | [11]; at 1.2 µM -5% | [11]; at 3.7 µM 2% | [11]; [17] -1% | [11]; at 11.0 µM 13% | [11]; at 50.0 µM 69.7% | [12]; at 1.2 µM 13% | [12]; at 3.7 µM 27% | [12]; at 11.0 µM 63% | [13]; at 1.2 µM 3% | [13]; at 3.7 µM 11% | [13]; at 11.0 µM 37% | [13]; at 33.0 µM 69% | [14]; at 1.2 µM 11% | [14]; at 3.7 µM 22% | [14]; at 11.0 µM 44% | [15]; [17] 50% | [16]; at 1.2 µM 10% | [16]; at 3.7 µM 17% | [16]; at 11.0 µM 55% | [16]; at 33.0 µM 55%
active: [3]; at 3.7 µM 86% | [3]; at 11.0 µM 94% | [3]; at 33.0 µM 94% | [3]; at 100.0 µM 94% | [4]; at 33.0 µM 84% | [4]; at 100.0 µM 71% | [5]; [18] 92% | [5]; at 50.0 µM 81.2% | [5]; at 100.0 µM 79% | [6]; at 100.0 µM 76% | [8]; at 50.0 µM 70.7% | [10]; [18] 78% | [11]; at 33.0 µM 70% | [11]; [18] 91% | [11]; at 100.0 µM 76% | [12]; at 33.0 µM 88% | [12]; at 100.0 µM 82% | [13]; at 100.0 µM 84% | [14]; at 33.0 µM 74% | [14]; at 100.0 µM 81% | [15]; [18] 96% | [15]; at 50.0 µM 92% | [16]; at 100.0 µM 70%
